# Sfp inh = blocks B. subtilis Sfp PPTase activity; actives 3.5% (n = 310,000); Biochemical Sfp PPTase activity, qHTS; Potency, µM, inactives show largest response in the series, negative = inhibition, actives largely listed as inhibitors; Q9F4F7;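 also: the enzyme is Sfp with the accession as filed and its product quenches rhodamine fluorescence; 0% = enzyme reaction without inhibitor and -100% = no enzyme wells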
#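 After 15 min at room temperature with compound, 15 nM Sfp received 5 uM rhodamine-CoA plus 12.5 uM BHQ-2-ybbR (50 mM Hepes pH 7.6, 10 mM MgCl2). Rate came from the fluorescence difference over 30 min, ex 525/em 598 nm.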
# JMJD2A Tudor inh = inhibitors of human JMJD2A Tudor domain. O75164. AlphaScreen JMJD2A-Tudor / H3K4me3 peptide binding. Potency, µM (highest dose often 114 µM), inactives show top-dose activity change, negative = inhibition, hits mostly inhibitors. actives 4.4% (n = 390,000); also: % is scaled to controls: 0 for no effect and ±100 for the full control effect; nearly all actives have a fitted effect of over 50% in size
# BAZ2B block = BAZ2B (human) inhibition | Q9UIF8 | AlphaScreen BAZ2B-H3K14Ac peptide displacement | Potency, µM (series often up to 114 µM), inactives show top-dose activity change, negative = inhibition, hits mostly inhibitors | actives 4.4% (n = 360,000); also: % is scaled to controls: 0 for no effect and ±100 for the full control effect; nearly all actives have a fitted effect of over 60% in size
#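 Protein-peptide AlphaScreen: BAZ2B 50 nM, b-H3K14Ac 50 nM, 1x PBS pH 7.4 + 0.01% Tween-20. Preincubation 30 min RT; cpd 30 min RT (top 110 uM); beads 20 min RT, light-protected.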
# HP1b chromo inh = inhibitors of HP1-beta chromodomain binding to methylated histone tails; P83916; AlphaScreen HP1-beta / biotin-H3K9me3 peptide binding; Potency, µM (titrated, usually from 114 µM), inactives show at the highest dose activity change, negative = inhibition, usual class: inhibitors; actives 0.56% (n = 390,000); AID 540317; also: nearly all actives have a fitted effect of over 70% in size
#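 AlphaScreen: HP1-beta (50 nM) preformed 30 min with biotin-H3(1-18)K9me3 peptide (50 nM) in PBS pH 7.4, 0.01% Tween-20. Compound added for 30 min at RT, then streptavidin donor/nickel chelate acceptor beads (10 ug/mL) for 30 min.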
# G9a inh = G9a (human) methyltransferase inhibition; Potency, µM (top dose mostly 102 µM), inactives show top-dose activity, negative = inhibition, hits mostly inhibitors; actives 8.8% (n = 350,000); G9a H3K9 monomethylation, AlphaScreen, 2 h; AID 504332; Q96KQ7; also: % is scaled to controls: 0 for no effect and ±100 for the full control effect; nearly all actives have a fitted effect of over 75% in size
#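 Signal arises when biotinylated H3K9 peptide, once monomethylated, bridges streptavidin donor and antibody-captured acceptor beads. Enzyme at 20 nM was preincubated 15 min with test compounds; peptide 500 nM and SAM 20 uM then reacted for 2 h.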
# Starred values were filed as active, the others as inactive; ? = inconclusive; nt = no result given; ! = not confirmed by another sample; [ ] = dose if it differs, or a comment. Rows were chosen to be rich in hits. Some 12% of all compounds tested hit in one or more screens of this group. Calls follow the shape of the dose curve; as a rule, active = well fitted curve in the direction sought with a large enough effect; inconclusive = small, poorly fitted or top-dose-only effect, or another doubt; inactive = no such curve, though single readings can be large; an effect the other way counts as inactive or inconclusive. Potency is read from the fitted curve at half-maximal effect.
SMILES,Sfp inh,JMJD2A Tudor inh,BAZ2B block,HP1b chromo inh,G9a inh
Nc1ccc(N2CCN(Cc3ccccc3Cl)CC2)c(Cl)c1,13%,-8%[11.4 µM],45µM*,?,?
O=C1NC(=S)NC(=O)C1Cc1ccccc1,nt,89µM*,nt,?,nt
COC(C(=O)C(O)C(C)O)C1Cc2cc3cc(OC4CC(OC5CC(O)C(OC)C(C)O5)C(OC(C)=O)C(C)O4)c(C)c(O)c3c(O)c2C(=O)C1OC1CC(OC2CC(OC3CC(C)(O)C(OC(C)=O)C(C)O3)C(O)C(C)O2)C(O)C(C)O1 (stereo not drawn),7%,nt,nt,nt,-2%[59 µM]
CCOc1ccc2c3c1O[C@H]1[C@@H](O)C=C[C@H]4[C@@H](C2)N(C)CC[C@@]341,15%,nt,nt,nt,-44%[2.33 µM]
Clc1cccc(Cl)c1CN1CCN(c2ccccc2)CC1,-26%,3.2µM*,35µM*,?,25µM*
COC(=O)c1nc(-c2ccc3c(n2)C(=O)C(N)=C(OC)C3=O)c(N)c(-c2ccc(OC)c(OC)c2O)c1C,16µM*,-31%,?,-4%,10µM*
C=C[C@H]1CN2CC[C@H]1C[C@H]2c1[nH]c2ccccc2c1CCO,-1%,nt,nt,nt,nt
COc1ccc(CNc2oc(-c3cccc4ccccc34)nc2P(=O)(OC)OC)cc1,50µM*,41%,nt,90%,0%
O=C(Oc1ccccc1)c1ccccc1C(=O)Oc1ccccc1,nt,102%,nt,170%,nt
O=S1(=O)N(Cc2ccccc2Cl)CCCN1Cc1ccccc1Cl,nt,84%,76%,95%,109%[59 µM]
Fc1ccccc1CN1CCN(c2ccc(Cl)cc2)CC1,10%,-7%,-1%,28%,19%[2.33 µM]
Cc1cnc2c(C(=O)O)c(Cl)ccc2c1,1%,nt,nt,nt,nt
CNCCc1cnc[nH]1,-15%,nt,nt,nt,21%[59 µM]
CCOC(=O)c1cc(C)n(CCc2cnc[nH]2)c1C,-3%,?,56µM*,-15%,?
CN1CCCC2(CCN(C(=O)c3csnn3)CC2)C1,-11%,nt,nt,nt,-3%[12.7 µM]
O=[N+]([O-])c1ccc(-c2ccc(C=Nc3cccc4ccccc34)o2)cc1,9%,16µM*,40µM*,?,6.3µM*
O=C1NC(=O)N(Cc2ccccc2)C(=O)C1Cc1ccccc1 (stereo not drawn),nt,-16%,nt,33%,nt
Clc1ccccc1CN1CCN(c2ccccc2)CC1,-11%,3.5µM*,50µM*,?,?
CCOCCCn1c(N)c(C(=O)Nc2sc3c(c2C(=O)OC)CCCC3)c2nc3ccccc3nc21,?,-31%,?,6%,5.6µM*
CCOC(=O)c1c(NC(=O)c2c(N)n(CCCOC)c3nc4ccccc4nc23)sc2c1CCCC2,56µM*,-14%,-31%,-10%,4%
CC(C)(O)C1O[C@H]2CC[C@@]3(C)[C@@](O)(CC[C@H]4Cc5c([nH]c6ccccc56)[C@@]43C)C2=CC1=O (stereo partly drawn),-2%,nt,nt,nt,-36%[59 µM]
OC(COCc1ccc(Cl)cc1)CN1CC=C(c2ccccc2)CC1 (stereo not drawn),?,1.1µM*!,50µM*,?,?
CN(C)c1ccc(CN2CC=C(c3ccc(F)cc3)CC2)cc1,-13%,50µM*,50µM*,-38%,?
Clc1ccc(N2CCN(Cc3ccccc3Cl)CC2)cc1,-26%,4.5µM*,?,?,25µM*
CCCCn1c(NC(=O)c2ccco2)c(C(=O)OCC)c2nc3ccccc3nc21,50µM*,-17%,9%,55%,?
SMILES,Sfp inh,JMJD2A Tudor inh,BAZ2B block,HP1b chromo inh,G9a inh
CCCCOCCCn1c(N)c(C(=O)OCCOC)c2nc3ccccc3nc21,13%,6%,-6%,32%,8%[59 µM]
O=C(Cc1c(Cl)cccc1Cl)N1CCN(Cc2ccccc2)CC1,-1%,-2%,-7%,32%,5%
COc1ccc(C=C2C(=O)N(C)C(=O)N(C)C2=O)cc1COc1ccc(NC(C)=O)cc1,40µM*,-17%,?,-3%,45µM*
O=C/C=C/c1ccccc1,8%,-17%,nt,28%,22%[59 µM]
O=C1NC(=S)NC(=O)C1C/C=C/c1ccccc1,45µM*,79µM*,1%,-22%,7.9µM*
O=C(COc1ccccc1)NCCc1cnc[nH]1,13%,-7%,3%,19%,-13%
CN1C(=O)C(=Cc2ccc(OCC(=O)Nc3ccccc3)cc2)C(=O)N(C)C1=O,50µM*,-8%,-7%,30%,nt

# Source: PubChem BioAssay (National Center for Advancing Translational Sciences (NCATS))
